Test results: PubChem BioAssay AID1159580 (chemical genetic matrix, 2015)
Values joined by “and” are separate entries in the source; they are usually repeats but may differ in a detail not shown here. Equal entries are not always repeated. Hit rate of the full screen: of about 5,500 compounds, about 2,000 (36%) were called active. Not shown: some 18% with an inconclusive outcome. Cut-off read from the data, not from the text of the source: active = normalized growth mostly below about 0.91 (no sharp cut-off); inconclusive = no clear call, values can overlap the other calls; inactive = mostly above about 0.92. This is one part of the list.

Assay: chemical genetic growth profiling, strain panel (AID 1159580);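 note: tested at 20 µM; growth read once vehicle control cultures reached saturation at 30 °C; 1 = growth at the plate median or of vehicle wells; lower values mean less growth of the strain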
Settings: S. cerevisiae deletion strains, growth OD

Measured: normalized growth

Oc1ccc(Cl)cc1
inactive: locus YAL013W, strain DEP1, active compounds read low 0.992 | locus YAL021C, strain ccr4, active compounds read low 1.01 | locus YAL026C, strain drs2, active compounds read low 1.03 | locus YAL030W, strain snc1, active compounds read low 1.01 | locus YBL061C, strain skt5, active compounds read low 1.01 | locus YBR009C, strain hhf1, active compounds read low 1.01 | locus YBR021W, strain FUR4, active compounds read low 0.971 | locus YBR023C, strain chs3, active compounds read low 1.01 | locus YBR171W, strain sec66, active compounds read low 1.02 | locus YBR229C, strain ROT2, active compounds read low 0.986 | locus YBR231C, strain swc5, active compounds read low 1 | locus YBR279W, strain paf1, active compounds read low 1.01 | locus YCL011C, strain gbp2, active compounds read low 1.01 | locus YCL016C, strain dcc1, active compounds read low 1.02 | locus YCL029C, strain bik1, active compounds read low 0.976 | locus YCL061C, strain MRC1, active compounds read low 1.02 | locus YCL069W, strain vba3, active compounds read low 1.01 | locus YCR088W, strain abp1, active compounds read low 1.01 | locus YDL005C, strain med2, active compounds read low 1.01 | locus YDL035C, strain GPR1, active compounds read low 0.987 | locus YDL040C, strain nat1, active compounds read low 1.01 | locus YDL074C, strain BRE1, active compounds read low 1.01 | locus YDL101C, strain DUN1, active compounds read low 0.985 | locus YDL134C, strain PPH21, active compounds read low 0.975 | locus YDL185W, strain tfp1, active compounds read low 0.98 | locus YDL192W, strain arf1, active compounds read low 0.977 | locus YDR001C, strain nth1, active compounds read low 1.01 | locus YDR069C, strain doa4, active compounds read low 0.992 | locus YDR101C, strain arx1, active compounds read low 0.973 | locus YDR137W, strain rgp1, active compounds read low 1.04 | locus YDR159W, strain sac3, active compounds read low 0.981 | locus YDR162C, strain NBP2, active compounds read low 0.995 | locus YDR195W, strain ref2 1.02 | locus YDR297W, strain sur2, active compounds read low 1.01 | locus YDR318W, strain mcm21, active compounds read low 0.977 | locus YDR334W, strain swr1, active compounds read low 1.01 | locus YDR335W, strain msn5, active compounds read low 1 | locus YDR388W, active compounds read low 0.962 | locus YDR392W, strain spt3, active compounds read low 0.956 | locus YDR502C, strain sam2, active compounds read low 0.979 | locus YEL003W, strain gim4, active compounds read low 1.01 | locus YEL037C, strain rad23, active compounds read low 1.01 | locus YEL061C, strain CIN8 (second series), active compounds read low 1.01 | locus YEL061C, strain CIN8, active compounds read low 0.993 | locus YER015W, strain faa2, active compounds read low 1.01 | locus YER016W, strain bim1, active compounds read low 0.997 | locus YER110C, active compounds read low 0.973 | locus YER111C, strain swi4, active compounds read low 1.01 | locus YER155C, strain BEM2 (second series), active compounds read low 1.02 | locus YER155C, strain BEM2, active compounds read low 0.987 | locus YER167W, strain BCK2, active compounds read low 0.984 | locus YFR010W, strain ubp6, active compounds read low 1 | locus YGL078C, strain dbp3, active compounds read low 0.978 | locus YGL086W, strain mad1, active compounds read low 1 | locus YGL167C, strain pmr1, active compounds read low 1 | locus YGL173C, strain kem1, active compounds read low 1 | locus YGL227W, strain vid30, active compounds read low 1.01 | locus YGL240W, strain doc1, active compounds read low 1 | locus YGL248W, strain PDE1, active compounds read low 0.991 | locus YGL253W, strain hxk2, active compounds read low 1.02 | locus YGR135W, strain pre9, active compounds read low 0.978 | locus YGR229C, strain SMI1, active compounds read low 0.996 | locus YGR252W, strain gcn5, active compounds read low 1.05 | locus YHR013C, strain ard1, active compounds read low 1.03 | locus YHR027C, strain rpn1, active compounds read low 1.01 | locus YHR030C, strain SLT2, active compounds read low 0.99 and 0.965 | locus YHR079C, strain IRE1 (second series), active compounds read low 0.966 | locus YHR079C, strain IRE1, active compounds read low 0.966 | locus YHR094C, strain hxt1, active compounds read low 0.974 | locus YHR129C, strain ARP1, active compounds read low 0.998 | locus YHR142W, strain chs7, active compounds read low 1.02 | locus YHR200W, strain rpn10, active compounds read low 0.98 | locus YIL066C, strain RNR3, active compounds read low 0.992 | locus YIL073C, strain SPO22, active compounds read low 0.942 | locus YIL125W, strain kgd1, active compounds read low 0.975 | locus YIR030C, strain dcg1, active compounds read low 0.98 | locus YJL092W, strain hpr5, active compounds read low 1.02 | locus YJL095W, strain BCK1 (second series), active compounds read low 1.01 | locus YJL095W, strain BCK1, active compounds read low 1.01 and 0.962 | locus YJL115W, strain asf1, active compounds read low 1.02 | locus YJL129C, strain trk1, active compounds read low 0.99 | locus YJL134W, strain LCB3, active compounds read low 0.991 | locus YJL154C, strain vps35, active compounds read low 1.01 | locus YJL164C, strain tpk1, active compounds read low 1 | locus YJL166W, strain qcr8, active compounds read low 1.02 | locus YJL168C, strain set2, active compounds read low 0.978 | locus YJL187C, strain SWE1 (second series), active compounds read low 0.986 | locus YJL187C, strain SWE1, active compounds read low 1.02 | locus YJR043C, strain POL32, active compounds read low 1 | locus YJR066W, strain TOR1, active compounds read low 0.934
